Measured values as given in PubChem BioAssay (NCI).
Compounds without any hit were thinned out: in the full panel of roughly 83,000, 20% have a hit.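 Activity criterion: percent growth below 10, measured after cells in 96-well plates were exposed to a single compound concentration for 48 hours.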 A number with no mark means an inactive call. Activity calls are given as the source filed them.

Columns and labels:
Assay in all cases: NCI-60 one-dose screen, 48 h (100 = growth as untreated, 0 = no growth, -100 = all killed)
Settings in all cases: 10 µM unless noted
[1] = system: NCI-H23 lung
[2] = system: NCI-H226 lung
[3] = system: NCI-H322M lung
[4] = system: HOP-62 NSCLC
[5] = system: NCI-H460 lung
[6] = system: HOP-92 NSCLC
[7] = system: NCI-H522 lung
[8] = system: A549/ATCC NSCLC
[9] = system: 786-0 renal
[10] = system: COLO 205 colon
[11] = system: DU-145 prostate
[12] = system: K-562 leukemia
[13] = system: MALME-3M melanoma
[14] = system: MDA-MB-231 breast
[15] = system: RXF 393 renal
[16] = system: SF-268 CNS
[17] = system: SF-295 CNS
[18] = system: SF-539 CNS
[19] = system: UACC-257 melanoma
[20] = system: M14 melanoma

| SMILES | growth [1] | growth [2] | growth [3] | growth [4] | growth [5] | growth [6] | growth [7] | growth [8] | growth [9] | growth [10] | growth [11] | growth [12] | growth [13] | growth [14] | growth [15] | growth [16] | growth [17] | growth [18] | growth [19] | growth [20] |
| --- | --- | --- | --- | --- | --- | --- | --- | --- | --- | --- | --- | --- | --- | --- | --- | --- | --- | --- | --- | --- |
| COc1ccc(Nc2ncc(I)c(NCCCNC(=O)C3CCC3)n2)cc1 | 8.39% (active) | 5.32% (active) | 6.78% (active) | -21.3% (active) | 8.88% (active) | -7.19% (active) | 52.2% | -37.6% (active) | 9.69% (active) | -59.3% (active) | 16.3% | 25.7% | 41% | -45.4% (active) | -84.1% (active) | 14.7% | 20.8% | -34.5% (active) | 75.3% | 43% |
| Nc1c(Br)cc2c(c1Br)Cc1cc([N+](=O)[O-])ccc1-2 | 81.3% | 69% | 98.4% | 90.3% | 83.2% | 84.8% | 97% | 86.8% | 109% | 109% | 124% | 69.5% | 67.3% | 90.6% | 115% | 103% | 117% | 99.4% | 93.5% | 111% |
| O=c1c2ccccc2n(C[C@H]2CO2)c2ccccc12 | -58.2% (active) | 51.4% | 20% | -12.8% (active) | -40.5% (active) | -3.5% (active) | -37.5% (active) | -37.2% (active) | -14.1% (active) | 2.46% (active) | 2.26% (active) | 8.2% (active) | -74.3% (active) | 5.95% (active) | -67.1% (active) | -8.61% (active) | 5.39% (active) | -22.1% (active) | -10.1% (active) | 6.45% (active) |
| Ic1ccc(Nc2nc3nonc3nc2Nc2ccc(I)cc2)cc1 | 1.49% (active) | 0.546% (active) | 10.9% | -18.3% (active) | 3.11% (active) | -16.4% (active) | -20.2% (active) | 4.13% (active) | 8.27% (active) | -62.7% (active) | 22.7% | 4.38% (active) | -17.9% (active) | -5.93% (active) | -0.305% (active) | 20.8% | -47.6% (active) | 17% | -29.7% (active) | 2.71% (active) |
| O=[N+]([O-])c1ccccc1Nc1ccc2ccccc2c1 | 97.7% | 97.1% | 108% | 82.7% | 84.4% | 82.9% | 87.8% | 47.8% | 83.5% | 72.5% | 107% | 84.8% | 106% | 91.9% | 133% | 95.5% | 98.3% | 97% | 92.8% | 91.3% |
| C#Cc1cccc(NC(=O)C2CCCCN2C(=O)CCl)c1 (stereo not given) | -76.1% [8.25 µM] (active) | -53.4% [8.25 µM] (active) | 65.1% [8.25 µM] | 26.6% [8.25 µM] | 10.9% [8.25 µM] | -54.2% [8.25 µM] (active) | -57% [8.25 µM] (active) | 36.5% [8.25 µM] | -72.9% [8.25 µM] (active) | -52.5% [8.25 µM] (active) | -33.8% [8.25 µM] (active) | 2.41% [8.25 µM] (active) | -86.7% [8.25 µM] (active) | -62% [8.25 µM] (active) | -87.8% [8.25 µM] (active) | -53.2% [8.25 µM] (active) | 52.4% [8.25 µM] | -91.1% [8.25 µM] (active) | -0.384% [8.25 µM] (active) | -41.9% [8.25 µM] (active) |
| CCn1cc(C(=O)N/N=C/c2cccc(F)c2)c(=O)c2cc(F)c(N3CCNC(C)C3)c(F)c21 (stereo not given) | 76.2% | 97.1% | 83.4% | 86.5% | -79% (active) | 51.2% | -29.8% (active) | -66.6% (active) | -39.7% (active) | 17.5% | -87.5% (active) | -52.1% (active) | -67.4% (active) | -49.6% (active) | -21.6% (active) | 39.4% | 75.7% | -4.61% (active) | 89% | -7.07% (active) |
| O=C(Nc1ncc(Cc2ccccc2)s1)c1sc2ccccc2c1Cl | 40.8% | 65% | 43.4% | 25% | 8.39% (active) | 76.7% | -2.01% (active) | 26.6% | 43.2% | 16.8% | 17% | 12.1% | 51% | 55.5% | -5.07% (active) | 52.1% | 17.7% | -1.43% (active) | 54.6% | 11.1% |
| Cc1cc(NCCCNc2ccnc3cc(Cl)ccc23)nc(Nc2ccc(C(=O)N3CCCCC3)cc2)n1 | 52.5% | 108% | 17.8% | 73.8% | 9.68% (active) | 83.8% | -11.6% (active) | 20.5% | -29.5% (active) | -32.1% (active) | 36.6% | 0.0536% (active) | -90.5% (active) | -38.7% (active) | -63.9% (active) | 10.2% | -34% (active) | -75.1% (active) | -72.9% (active) | -68.3% (active) |
| O=C(/C=C/C12c3ccccc3C(c3ccccc31)C1C(=O)NC(=O)C12)c1ccco1 (stereo not given) | 28.7% | 81.6% | 30.2% | 17.7% | 11% | 24% | 17% | 55.4% | 41.1% | 45.8% | -0.301% (active) | 12.9% | 49.3% | 40.3% | 1.72% (active) | 28.7% | 41.9% | 30.8% | 44.9% | 46.6% |
| C=CN(C(=O)N1CCN(c2cc3c(cc2F)c(=O)c(C(=O)O)cn3C2CC2)CC1)c1nc(-c2ccccc2)cs1 | 101% | 98.1% | 84.1% | 98.4% | 104% | 90.6% | 81.4% | 102% | 90.1% | 98.5% | 107% | 94.8% | 107% | 90.4% | 103% | 99.4% | 95.7% | 96.5% | 100% | 105% |
| O=S(Nc1ccccc1)c1ccc(Cl)cc1 (stereo not given) | 105% | 99.9% | 104% | 92% | 95.1% | 103% | 82.8% | 78.9% | 103% | 102% | 116% | 94.6% | 108% | 103% | 99.2% | 100% | 107% | 102% | 86.2% | 99.2% |
| Cn1c(=O)[nH]c(=O)c2nc3c(nc21)-c1ccccc1C3=O | 95.6% | 92.2% | 102% | 94.3% | 102% | 100% | 96.4% | 106% | 101% | 114% | 104% | 99% | 102% | 101% | 99.3% | 99.3% | 97.7% | 95.8% | 102% | 99.4% |
| COc1cc(/C=C/C(=O)c2cc(OC)c(OC)c(OC)c2)ccc1Oc1nc2c(c(=O)n(C)c(=O)n2C)n1C | -51.1% (active) | -35.4% (active) | 0% (active) | -40.8% (active) | -5.25% (active) | 3.39% (active) | -68.7% (active) | -13.2% (active) | -87.4% (active) | -77% (active) | 7.64% (active) | 10.2% | -26.8% (active) | 9.39% (active) | -89.4% (active) | 11.9% | -10.1% (active) | -24.9% (active) | 40.8% | -28.5% (active) |
| COCCOC(C)C(/C=N/NC(N)=S)=N/NC(N)=S (stereo not given) | 49.8% | 72.2% | 89.8% | 72.4% | 85.8% | 101% | 94.5% | 78.3% | 99.3% | 90.6% | 102% | 37.6% | 94.3% | 68% | 97.2% | 83.4% | 76.2% | 91.9% | 34.5% | 65.5% |
| O=C(Oc1ccc2c(c1)sc1nc(-c3ccccc3)[nH]c(=O)c12)C(F)(F)F | 52.8% | 58.3% | 56.3% | 39.3% | 13% | 54.1% | 25.1% | 28.3% | 51% | 88.3% | 44.2% | 15.3% | 33.3% | 61.4% | 43.8% | 44% | 51.9% | 27.9% | 49.1% | 4.5% (active) |
